Screening data (PubChem BioAssay)
SMN2 splice up = enhancers of SMN2 splice variant expression. HEK293 SMN2-luciferase splicing reporter, luminescence, 30-36 h. Potency, µM (highest dose often 46.1 µM), usual class: activators. actives 2.8% (n = 210,000). AID 1458; also: nearly all actives have a fitted effect of over 55% in size
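HEK293 cells carry an SMN2 minigene-luciferase reporter in which exon 7 inclusion puts luciferase in frame. Cells were seeded at 2000 cells/well, attached for 10-12 hours, then exposed to compounds for 30-36 hours at 37C before ONE-Glo luminescence.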
ELG1 DNA repair = ELG1-dependent DNA repair inhibition; HEK293T ELG1-luciferase reporter, luminescence, 16 h; DNA damage induced by 5-fluorouridine; Potency, µM (titrated, usually from 46.1 µM), hits mostly inhibitors; AID 504467; actives 2.3% (n = 330,000); also: nearly all actives have a fitted effect of over 55% in size
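Cells (2,000 per well) received 5-fluorouridine plus test compound or DMSO and were incubated 16 hr at 37 °C, 5% CO2. Luciferase activity was read by luminescence 30 min after ONE-Glo addition; signal suppression marked inhibition of damage-induced ELG1 function.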
Rab9 promoter act = Rab9 promoter activation | Potency, µM (doses to about 9.22 µM), usual class: activators | actives 2.8% (n = 320,000) | Huh7 Rab9 promoter-luciferase reporter, luminescence, 24 h; also: nearly all actives have a fitted effect of over 60% in size
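Cell-based reporter: Huh7 stable for Rab9 promoter-driven luciferase, plated in reduced-serum medium with 10% FBS at 1500 cells/well, compound-treated 24 h at 37 °C, luminescence read after 10 min reagent.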
NPC1 promoter act = activators of NPC1 promoter | Huh7 NPC1 promoter luciferase reporter, 24 h | Potency, µM (series often up to 9.22 µM), actives largely listed as activators | actives 2.4% (n = 320,000); also: nearly all actives have a fitted effect of over 60% in size
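Cells: Huh7 expressing luciferase under the NPC1 promoter, 1500/well. Seeded 2 h, compound added, incubated 24 h at 37 °C. Luciferase reagent, 10 min ambient, then luminescence.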
ELG1 genotoxic = induces genotoxicity in HEK293T cells with luciferase-tagged ELG1 | actives 1.3% (n = 330,000) | HEK293T ELG1-luciferase reporter, luminescence, 16 h | Potency, µM (doses to about 46 µM), most hits filed as activators | AID 504466; also: nearly all actives have a fitted effect of over 60% in size
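Genotoxic stress is detected as increased luminescence from luciferase-tagged ELG1 in HEK293T cells, measured with ONE-Glo after a 16 hr treatment at 37 °C.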
FLuc counter = firefly luciferase modulation, counter-screen for miR-21 project; P08659; purified FLuc, Km substrates, luminescence inhibition; Potency, µM (highest dose often 57.5 µM), actives largely listed as inhibitors; actives 6.9% (n = 360,000); also: nearly all actives have a fitted effect of over 55% in size
Target sequence (P08659 whole entry, looked up): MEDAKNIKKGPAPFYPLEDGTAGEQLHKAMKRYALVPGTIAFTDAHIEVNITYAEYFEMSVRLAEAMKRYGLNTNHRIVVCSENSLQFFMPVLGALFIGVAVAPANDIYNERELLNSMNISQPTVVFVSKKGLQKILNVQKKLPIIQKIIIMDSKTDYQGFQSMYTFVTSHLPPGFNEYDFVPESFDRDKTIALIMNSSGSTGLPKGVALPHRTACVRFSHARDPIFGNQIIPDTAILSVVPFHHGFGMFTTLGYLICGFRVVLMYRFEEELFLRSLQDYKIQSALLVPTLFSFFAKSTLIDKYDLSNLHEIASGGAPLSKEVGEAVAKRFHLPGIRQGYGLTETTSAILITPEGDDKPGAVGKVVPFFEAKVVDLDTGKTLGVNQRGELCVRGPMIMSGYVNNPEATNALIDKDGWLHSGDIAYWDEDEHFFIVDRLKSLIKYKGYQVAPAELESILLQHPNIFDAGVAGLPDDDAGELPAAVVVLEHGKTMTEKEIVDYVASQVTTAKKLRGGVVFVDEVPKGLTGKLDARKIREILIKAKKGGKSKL
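Purified P. pyralis luciferase, 10 nM final, with Km-level 10 uM D-luciferin and 10 uM ATP in 50 mM Tris acetate pH 7.5, 10 mM Mg acetate, 0.01% Tween-20, 0.05% BSA; 6-point qHTS titration about 60 µM downward; luminescence read.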
ELG1 Luc conf = inhibits ELG1-dependent DNA repair in HEK293T cells, confirmed; shares compounds with ELG1 DNA repair; actives 68% (n = 670); Potency, µM (top dose mostly 46.1 µM), actives largely listed as inhibitors; HEK293T ELG1-luciferase levels, luminescence; cells co-treated with 5-fluorouridine; also: nearly all actives have a fitted effect of over 55% in size
ELG1 MMS Luc = MMS-stimulated human ELG1 repair inhibition, confirmed. shares compounds with ELG1 DNA repair. HEK293T luciferase-tagged ELG1 level, MMS stimulated. Potency, µM (top dose mostly 46.1 µM), usual class: inhibitors. actives 53% (n = 670). AID 624249; also: nearly all actives have a fitted effect of over 60% in size
ELG1 5FU viab = confirmation of ELG1 repair inhibitors: viability with 5FU. shares compounds with ELG1 DNA repair. cell viability with 5-FU, ELG1-dependent repair. Potency, µM (titrated, usually from 46.1 µM), hits mostly cytotoxic. 670 tested, under 10 active. AID 624250;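 also: ELG1-luc HEK293T cells cotreated with 5-fluorouridine at 10 µM final; viability measured 16 h after compound addition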
ELG1 MMS cell = confirmation of ELG1 repair inhibitors: viability with MMS | actives 33% (n = 670) | Cell viability with MMS, ELG1-dependent DNA repair | Potency, µM (highest dose often 46.1 µM), actives largely listed as cytotoxic | AID 624251 | shares compounds with ELG1 DNA repair;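 also: ELG1-luc HEK293T cells co-treated with 10 µM MMS; viability read 16 h after compound addition; nearly all actives have a fitted effect of over 60% in size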
ELG1 unstim viab = counter-screen for ELG1 repair inhibitors: unstimulated cell viability. shares compounds with ELG1 DNA repair. cell viability counter-screen, unstimulated, luminescence. Potency, µM (titrated, usually from 45.9 µM), most hits filed as cytotoxic. actives 8% (n = 900). AID 624252;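 also: compound exposure lasted 16 hours before reading; nearly all actives have a fitted effect of over 55% in size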
Each line names hits and unclear results; the compound was inactive in the other large screens (follow-up assays come after a bar, where shown). Sampled rows, rich in hits. Any-hit rate of the full collection: about 9.3%. Calls follow the shape of the dose curve; as a rule, active = well fitted curve in the direction sought with a large enough effect; inconclusive = small, poorly fitted or top-dose-only effect, or another doubt; inactive = no such curve, though single readings can be large; an effect the other way counts as inactive or inconclusive.

CC(=O)c1cc(F)ccc1OCC(=O)Nc1ccc2c(c1)OCO2	ELG1 DNA repair inconclusive, ELG1 genotoxic inconclusive (no result: SMN2 splice up, Rab9 promoter act, NPC1 promoter act, FLuc counter) | ELG1 unstim viab inactive
Cc1ccc(OCC(=O)Nc2ccccc2C(=O)OCc2cc(=O)n3ccsc3n2)cc1	none (no result: SMN2 splice up, ELG1 DNA repair, Rab9 promoter act, NPC1 promoter act, ELG1 genotoxic)
CCCN1C(=O)CC(c2ccco2)Sc2ccccc21 (stereo unspecified)	none
COc1ccc(C(=O)Nc2ccc(N3CCN(C(C)=O)CC3)cc2)cc1[N+](=O)[O-]	none
Cc1cccc(Nc2nc(N)nc(CSC(=S)N3CCOCC3)n2)c1	Rab9 promoter act inconclusive, NPC1 promoter act inconclusive (no result: SMN2 splice up)
CCc1ccccc1OCC(=O)Nc1cc(S(=O)(=O)N(CC)CC)ccc1N1CCOCC1	ELG1 DNA repair 2.59µM (no result: SMN2 splice up) | ELG1 Luc conf 4.45µM | ELG1 MMS Luc inactive | ELG1 5FU viab inconclusive | ELG1 MMS cell inactive | ELG1 unstim viab inconclusive
O=C(/C=C/c1ccccc1)NNC(=O)c1cccnc1	none
CCN(CC)S(=O)(=O)c1ccc(NC(=O)c2ccc(N(C)S(C)(=O)=O)cc2)cc1	ELG1 DNA repair 3.66µM | ELG1 Luc conf inconclusive | ELG1 MMS Luc 0.791µM | ELG1 5FU viab inactive | ELG1 MMS cell 1.12µM | ELG1 unstim viab inconclusive
CCCCc1ccc(S(=O)(=O)NC2CCS(=O)(=O)C2)cc1 (stereo unspecified)	ELG1 DNA repair 3.66µM (no result: SMN2 splice up) | ELG1 Luc conf inactive | ELG1 MMS Luc 11.2µM | ELG1 5FU viab inactive | ELG1 MMS cell 11.2µM | ELG1 unstim viab inactive
Cc1ccc(OCC(=O)Nc2ccc(S(=O)(=O)N3CCCCC3)cc2)c([N+](=O)[O-])n1	ELG1 DNA repair inconclusive
CCN1C(=O)/C(=C2/C=CC=CN2C)SC1=S	none
Cc1ccc(Cn2ncc3c(N4CCN(CCc5ccccc5)CC4)ncnc32)cc1	ELG1 DNA repair 3.66µM (no result: SMN2 splice up) | ELG1 Luc conf inconclusive | ELG1 MMS Luc 3.53µM | ELG1 5FU viab inactive | ELG1 MMS cell 3.97µM | ELG1 unstim viab inconclusive
COc1ccc(Cc2nc3ccc(C(=O)N(C)Cc4nccs4)cc3o2)cc1OC	ELG1 DNA repair 4.1µM (no result: SMN2 splice up) | ELG1 Luc conf inconclusive | ELG1 MMS Luc 2.2µM | ELG1 5FU viab inactive | ELG1 MMS cell 7.9µM | ELG1 unstim viab inconclusive
CCOC(=O)N1CCN(C(=O)c2ccc3c(c2)N=C(C)c2cc(Cl)ccc2S3)CC1	ELG1 DNA repair 3.7µM (no result: SMN2 splice up) | ELG1 Luc conf 8.9µM | ELG1 MMS Luc inconclusive | ELG1 5FU viab inconclusive | ELG1 MMS cell inconclusive | ELG1 unstim viab inconclusive
NNC(=O)CN1CCN(c2ncc(C(F)(F)F)cc2Cl)CC1	none
CN(C)c1ccc(/C=C2\CCc3ccccc32)cc1	none (no result: SMN2 splice up, ELG1 DNA repair, Rab9 promoter act, NPC1 promoter act, ELG1 genotoxic, FLuc counter) | ELG1 unstim viab inactive
CCCCc1ccc(NC(=O)c2ccc(N(C)S(C)(=O)=O)cc2)cc1	ELG1 DNA repair 1.46µM (no result: SMN2 splice up) | ELG1 Luc conf inconclusive | ELG1 MMS Luc 0.445µM | ELG1 5FU viab inactive | ELG1 MMS cell 0.628µM | ELG1 unstim viab inconclusive
CCOc1ccc(CN2CCNC(=O)C2CC(=O)NCc2cc(C)n(C)n2)cc1 (stereo unspecified)	none (no result: SMN2 splice up)
